From the supplement of paper PMC10849652
Targets with a hit are over-represented here; the source holds about 8,800 in all. About 0.5% of all pairs of compound and target were hits.

Tests used:
Experiment in all cases: log2 fold change, soluble protein after heating vs DMSO (PISA); higher = thermal stabilisation; K562 lysate, 10 uM; active = over 0.2 and 3.5 SD of the protein, either way, in both replicates (recomputed)
[1] = compound: C#Cc1cccc(Nc2ncnc3cc(OCCOC)c(OCCOC)cc23)c1 [erlotinib]
How it was run: (§1)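 Following dounce homogenisation of K562 pellets in PBS pH 7.4 with 1 mM MgCl2, crude extract at 1 mg/mL protein was incubated for 30 min with 10 μM compound. Aliquots were then heated for 3 min over 48°C-58°C and pooled, NP-40 was added to 0.5% at 4°C, and soluble protein was recovered as the supernatant at 21,000xg for 90 min. Channel-sum-equalised TMTpro 16plex LC-MS/MS quantified this protein. Each value, from duplicates, is a log-two fold change in thermal stability relative to solvent controls.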

[2] = compound: C/C(=N\NC(=O)C1=CC(=CC=C1)S(=O)(=O)N2CCOCC2)/C3=C(C=CC(=C3)Cl)O
How it was run: as §1

[3] = compound: C1=CC(=CC=C1C2=NC3=C(N2)C=C(C=C3)C(=O)N)OC4=CC=C(C=C4)Cl
How it was run: as §1

[4] = compound: C1=CC2=C(C=CC(=C2)/C=C\3/C(=O)NC(=NCC4=CC=CS4)S3)N=C1
How it was run: as §1

[5] = compound: C1=CC2=NC=CN=C2C=C1/C=C/3\C(=O)NC(=O)S3
How it was run: as §1

[6] = compound: C1=CC=C(C=C1)C2=NC(=C(N2)C3=CC=NC=C3)C4=CC(=C(C=C4)Cl)O
How it was run: as §1

[7] = compound: C1=CC=C2C(=C1)C3=NNC4=CC=CC(=C43)C2=O
How it was run: as §1

[8] = compound: C1CCN(C1)C(=O)NC2=CC=CC(=C2)NC3=NC=C(C(=N3)NCCC4=CN=CN4)Br
How it was run: as §1

[9] = compound: C1CN(CCC1(CC2=CC=C(C=C2)Cl)N)C3=NC=NC4=C3C=CN4
How it was run: as §1

[10] = compound: C1COCCN1CCN2C3=CC=CC=C3N=C2NC(=O)C4=CC(=CC=C4)[N+](=O)[O-] [IRAK-1-4 Inhibitor I]
How it was run: as §1

Measured: log2 fold change

UCHL5 (UniProt Q5LJA9)
inactive: [1] -0.052 | [2] 0.084 | [3] 0.005 | [4] -0.024 | [5] -0.032 | [6] 0.016 | [7] -0.045 | [8] 0.035 | [9] 0.006 | [10] 0.054

TTC5 (UniProt Q8N0Z6)
Chain of UniProt Q8N0Z6 (Q8N0Z6 whole entry, looked up): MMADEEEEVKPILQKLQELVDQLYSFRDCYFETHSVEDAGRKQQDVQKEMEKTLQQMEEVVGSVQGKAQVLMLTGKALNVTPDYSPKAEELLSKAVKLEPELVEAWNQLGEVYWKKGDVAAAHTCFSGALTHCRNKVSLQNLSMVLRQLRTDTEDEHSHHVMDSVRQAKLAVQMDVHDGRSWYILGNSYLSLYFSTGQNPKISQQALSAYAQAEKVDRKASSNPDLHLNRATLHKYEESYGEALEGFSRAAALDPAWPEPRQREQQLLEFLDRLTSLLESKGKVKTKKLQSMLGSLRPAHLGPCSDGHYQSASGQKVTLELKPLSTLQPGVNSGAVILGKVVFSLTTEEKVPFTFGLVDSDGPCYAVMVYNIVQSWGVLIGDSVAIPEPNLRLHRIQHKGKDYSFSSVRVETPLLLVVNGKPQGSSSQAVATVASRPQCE
inactive: [1] -0.015 | [2] -0.089 | [3] -0.014 | [4] -0.034 | [5] 0.041 | [6] 0.022 | [7] 0.016 | [8] 0.017 | [9] 0.033 | [10] -0.008

TK1 (UniProt P04183)
inactive: [1] 0.003 | [2] -0.112 | [3] 0.036 | [4] -0.001 | [5] 0.028 | [6] -0.003 | [7] 0.021 | [8] 0.013 | [9] 0.017 | [10] 0.008

TMEM177 (UniProt Q53S58)
Chain of UniProt Q53S58 (Q53S58 whole entry, looked up): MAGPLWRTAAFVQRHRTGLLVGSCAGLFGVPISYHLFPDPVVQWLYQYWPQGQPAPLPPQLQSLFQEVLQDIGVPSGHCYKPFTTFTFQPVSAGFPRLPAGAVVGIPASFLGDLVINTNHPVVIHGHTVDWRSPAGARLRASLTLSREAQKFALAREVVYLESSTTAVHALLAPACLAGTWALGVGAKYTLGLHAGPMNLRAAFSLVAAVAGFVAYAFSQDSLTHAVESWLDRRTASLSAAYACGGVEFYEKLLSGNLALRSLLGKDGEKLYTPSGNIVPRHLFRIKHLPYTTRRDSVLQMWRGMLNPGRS
inactive: [1] 0.042 | [2] 0.06 | [3] -0.042 | [4] 0.016 | [5] -0.019 | [6] -0.054 | [7] 0.148 | [8] 0.019 | [9] 0.005 | [10] 0

TUBB2A (UniProt Q13885)
Chain of UniProt Q13885 (Q13885 whole entry, looked up): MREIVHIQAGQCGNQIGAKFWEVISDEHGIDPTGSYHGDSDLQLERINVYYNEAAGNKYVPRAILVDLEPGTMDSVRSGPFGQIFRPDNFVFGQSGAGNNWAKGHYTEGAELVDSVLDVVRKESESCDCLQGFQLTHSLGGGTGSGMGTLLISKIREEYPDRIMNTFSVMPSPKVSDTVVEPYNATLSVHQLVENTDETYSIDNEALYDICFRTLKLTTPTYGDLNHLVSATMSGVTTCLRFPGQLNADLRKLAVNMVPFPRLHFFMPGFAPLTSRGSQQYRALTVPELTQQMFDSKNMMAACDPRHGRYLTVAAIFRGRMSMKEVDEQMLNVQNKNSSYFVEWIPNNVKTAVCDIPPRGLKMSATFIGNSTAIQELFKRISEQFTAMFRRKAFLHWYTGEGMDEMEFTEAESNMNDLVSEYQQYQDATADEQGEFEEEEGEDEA
inactive: [1] 0.008 | [2] 0.04 | [3] 0.004 | [4] -0.021 | [5] -0.028 | [6] -0.008 | [7] -0.03 | [8] 0.014 | [9] 0.026 | [10] 0.019

TUBB3 (UniProt Q13509)
inactive: [1] 0.025 | [2] -0.089 | [3] 0.016 | [4] -0.004 | [5] 0.001 | [6] -0.019 | [7] -0.025 | [8] 0.018 | [9] 0.03 | [10] 0.006

TBC1D2B (UniProt Q9UPU7)
Chain of UniProt Q9UPU7 (Q9UPU7 whole entry, looked up): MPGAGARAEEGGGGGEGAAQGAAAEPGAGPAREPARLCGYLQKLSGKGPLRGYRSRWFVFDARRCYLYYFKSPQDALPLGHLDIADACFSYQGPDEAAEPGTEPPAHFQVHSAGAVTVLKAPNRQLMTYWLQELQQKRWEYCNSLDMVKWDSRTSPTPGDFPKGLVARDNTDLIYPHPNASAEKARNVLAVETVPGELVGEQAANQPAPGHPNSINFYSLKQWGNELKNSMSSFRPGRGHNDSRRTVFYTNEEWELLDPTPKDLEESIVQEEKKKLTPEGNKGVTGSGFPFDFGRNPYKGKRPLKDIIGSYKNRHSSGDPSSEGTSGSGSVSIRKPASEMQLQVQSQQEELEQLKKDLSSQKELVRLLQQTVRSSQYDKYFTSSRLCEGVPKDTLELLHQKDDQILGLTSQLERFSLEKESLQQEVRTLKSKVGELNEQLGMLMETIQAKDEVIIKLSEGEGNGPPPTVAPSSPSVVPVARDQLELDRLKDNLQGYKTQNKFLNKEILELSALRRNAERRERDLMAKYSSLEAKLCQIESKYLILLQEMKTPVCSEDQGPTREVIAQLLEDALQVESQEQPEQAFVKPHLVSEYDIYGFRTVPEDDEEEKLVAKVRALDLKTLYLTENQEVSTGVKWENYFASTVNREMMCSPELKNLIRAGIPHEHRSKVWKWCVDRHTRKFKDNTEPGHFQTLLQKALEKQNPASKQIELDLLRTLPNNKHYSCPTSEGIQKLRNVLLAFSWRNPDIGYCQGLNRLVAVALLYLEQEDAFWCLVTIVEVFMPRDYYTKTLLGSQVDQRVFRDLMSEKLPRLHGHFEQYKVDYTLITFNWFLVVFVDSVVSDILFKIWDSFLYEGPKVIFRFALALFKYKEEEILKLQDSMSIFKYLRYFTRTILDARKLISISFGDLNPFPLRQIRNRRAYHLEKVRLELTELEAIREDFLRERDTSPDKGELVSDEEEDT
inactive: [1] -0.005 | [2] -0.028 | [3] 0.098 | [4] 0.03 | [5] -0.053 | [6] 0.042 | [7] -0.111 | [8] -0.031 | [9] -0.024 | [10] -0.075

TTC37 (UniProt Q6PGP7)
Chain of UniProt Q6PGP7 (Q6PGP7 whole entry, looked up): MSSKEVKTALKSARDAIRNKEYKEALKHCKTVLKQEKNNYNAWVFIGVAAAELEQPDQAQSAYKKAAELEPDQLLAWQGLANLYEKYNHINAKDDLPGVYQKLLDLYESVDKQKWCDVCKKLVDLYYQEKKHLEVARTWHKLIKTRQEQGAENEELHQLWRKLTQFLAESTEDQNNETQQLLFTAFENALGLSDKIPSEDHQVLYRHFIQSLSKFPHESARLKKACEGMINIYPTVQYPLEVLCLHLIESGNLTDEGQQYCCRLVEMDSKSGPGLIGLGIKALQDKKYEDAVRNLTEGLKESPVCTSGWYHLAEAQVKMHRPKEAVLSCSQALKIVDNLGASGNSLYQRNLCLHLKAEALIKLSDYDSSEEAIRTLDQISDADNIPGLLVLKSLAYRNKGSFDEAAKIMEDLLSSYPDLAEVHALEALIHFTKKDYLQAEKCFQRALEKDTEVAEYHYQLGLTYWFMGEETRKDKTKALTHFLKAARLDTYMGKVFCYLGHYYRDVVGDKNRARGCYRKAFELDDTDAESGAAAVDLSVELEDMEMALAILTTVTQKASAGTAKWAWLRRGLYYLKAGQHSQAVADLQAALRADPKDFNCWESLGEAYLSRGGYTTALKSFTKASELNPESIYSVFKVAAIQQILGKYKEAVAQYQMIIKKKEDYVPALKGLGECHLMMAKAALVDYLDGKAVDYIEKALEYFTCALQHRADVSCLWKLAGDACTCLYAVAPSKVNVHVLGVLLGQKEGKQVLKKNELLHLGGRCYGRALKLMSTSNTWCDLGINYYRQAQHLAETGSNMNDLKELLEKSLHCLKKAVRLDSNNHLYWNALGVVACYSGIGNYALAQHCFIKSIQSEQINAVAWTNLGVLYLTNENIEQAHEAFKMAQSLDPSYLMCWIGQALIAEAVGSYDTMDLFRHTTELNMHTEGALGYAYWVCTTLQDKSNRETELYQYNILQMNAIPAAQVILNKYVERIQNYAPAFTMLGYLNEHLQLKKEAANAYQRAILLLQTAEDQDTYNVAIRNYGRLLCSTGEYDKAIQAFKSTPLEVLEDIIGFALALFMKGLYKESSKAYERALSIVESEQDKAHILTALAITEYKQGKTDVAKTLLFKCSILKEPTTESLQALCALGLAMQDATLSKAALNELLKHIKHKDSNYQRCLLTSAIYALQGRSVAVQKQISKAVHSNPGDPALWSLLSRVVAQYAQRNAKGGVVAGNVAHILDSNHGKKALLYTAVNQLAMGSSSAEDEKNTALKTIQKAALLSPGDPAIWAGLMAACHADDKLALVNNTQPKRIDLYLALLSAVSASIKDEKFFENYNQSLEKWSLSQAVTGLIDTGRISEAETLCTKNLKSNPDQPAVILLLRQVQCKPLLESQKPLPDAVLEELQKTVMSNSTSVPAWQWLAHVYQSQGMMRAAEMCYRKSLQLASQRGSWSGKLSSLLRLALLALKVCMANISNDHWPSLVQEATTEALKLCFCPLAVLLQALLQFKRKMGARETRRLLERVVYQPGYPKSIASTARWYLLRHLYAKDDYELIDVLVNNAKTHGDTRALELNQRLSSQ
inactive: [1] 0.05 | [2] -0.148 | [3] 0.07 | [4] -0.014 | [5] -0.069 | [6] -0.187 | [7] -0.068 | [10] 0.051

TIAL1 isoform 2 (UniProt Q01085)
Chain of UniProt Q01085 (Q01085 whole entry, looked up): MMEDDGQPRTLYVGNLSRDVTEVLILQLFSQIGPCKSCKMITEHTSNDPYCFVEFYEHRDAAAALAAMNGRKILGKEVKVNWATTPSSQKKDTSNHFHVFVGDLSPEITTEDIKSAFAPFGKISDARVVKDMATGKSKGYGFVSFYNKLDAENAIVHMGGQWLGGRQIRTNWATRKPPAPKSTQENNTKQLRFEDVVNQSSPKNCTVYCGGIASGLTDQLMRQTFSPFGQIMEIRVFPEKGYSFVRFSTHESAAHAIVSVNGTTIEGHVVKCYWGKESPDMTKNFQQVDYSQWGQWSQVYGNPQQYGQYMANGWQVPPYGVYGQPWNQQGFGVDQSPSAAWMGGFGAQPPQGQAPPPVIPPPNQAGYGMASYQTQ
inactive: [1] 0.015 | [2] -0.001 | [3] 0.023 | [4] -0.015 | [5] -0.019 | [6] -0.035 | [7] 0.059 | [8] 0 | [9] 0.017 | [10] 0.058

TFIP11 (UniProt Q9UBB9)
inactive: [1] -0.026 | [2] -0.099 | [3] -0.082 | [4] -0.025 | [5] -0.027 | [6] 0.023 | [7] -0.036 | [8] -0.008 | [9] 0.074 | [10] -0.016

TRMT12 (UniProt Q53H54)
inactive: [1] 0.065 | [2] 0.01 | [3] 0.018 | [4] 0.058 | [5] -0.044 | [6] 0.106 | [7] -0.047 | [8] -0.064 | [9] 0.07 | [10] -0.03

TXNRD2 (UniProt Q9NNW7)
inactive: [1] -0.01 | [2] -0.085 | [3] 0.049 | [4] 0.008 | [5] -0.025 | [6] 0.009 | [7] -0.031 | [8] 0.017 | [9] 0.044 | [10] -0.007

TCF12 isoform 3 (UniProt Q99081)
inactive: [1] -0.001 | [2] -0.025 | [3] 0.081 | [4] 0.006 | [5] -0.004 | [6] -0.017 | [7] 0.003 | [8] -0.063 | [9] 0.006 | [10] 0.051

TCP11L1 (UniProt Q9NUJ3)
inactive: [1] 0.082 | [2] 0.032 | [3] 0.032 | [4] 0.033 | [5] -0.053 | [6] 0.075 | [7] -0.069 | [8] -0.005 | [9] 0.094 | [10] 0.001

TGFBRAP1 (UniProt Q8WUH2)
inactive: [1] 0.015 | [2] 0.057 | [3] -0.016 | [4] -0.002 | [5] -0.018 | [6] -0.02 | [7] -0.056 | [8] 0.023 | [9] 0.006 | [10] -0.026

TOE1 (UniProt Q96GM8)
inactive: [1] -0.035 | [2] -0.064 | [3] 0.006 | [4] 0.036 | [5] 0.054 | [6] -0.021 | [7] -0.024 | [8] 0 | [9] -0.035 | [10] -0.021

TMEM167B (UniProt Q9NRX6)
Chain of UniProt Q9NRX6 (Q9NRX6 whole entry, looked up): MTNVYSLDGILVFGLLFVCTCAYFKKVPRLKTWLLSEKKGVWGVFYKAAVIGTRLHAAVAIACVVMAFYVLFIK
inactive: [1] -0.061 | [2] -0.016 | [3] -0.006 | [4] -0.042 | [5] -0.044 | [6] -0.002 | [7] 0.013 | [8] -0.056 | [9] 0.036 | [10] -0.014

UBE3B (UniProt Q7Z3V4)
inactive: [1] -0.14 | [2] -0.218 | [3] -0.3 | [4] 0.056 | [5] 0.142 | [6] 0.011 | [7] -0.022 | [8] -0.04 | [9] -0.12 | [10] 0.019

TUBA1C (UniProt Q9BQE3)
inactive: [1] 0.007 | [2] -0.028 | [3] 0.044 | [4] -0.019 | [5] -0.012 | [6] 0.031 | [7] -0.077 | [8] -0.008 | [9] 0.014 | [10] 0.04

TUBGCP4 (UniProt Q9UGJ1)
Chain of UniProt Q9UGJ1 (Q9UGJ1 whole entry, looked up): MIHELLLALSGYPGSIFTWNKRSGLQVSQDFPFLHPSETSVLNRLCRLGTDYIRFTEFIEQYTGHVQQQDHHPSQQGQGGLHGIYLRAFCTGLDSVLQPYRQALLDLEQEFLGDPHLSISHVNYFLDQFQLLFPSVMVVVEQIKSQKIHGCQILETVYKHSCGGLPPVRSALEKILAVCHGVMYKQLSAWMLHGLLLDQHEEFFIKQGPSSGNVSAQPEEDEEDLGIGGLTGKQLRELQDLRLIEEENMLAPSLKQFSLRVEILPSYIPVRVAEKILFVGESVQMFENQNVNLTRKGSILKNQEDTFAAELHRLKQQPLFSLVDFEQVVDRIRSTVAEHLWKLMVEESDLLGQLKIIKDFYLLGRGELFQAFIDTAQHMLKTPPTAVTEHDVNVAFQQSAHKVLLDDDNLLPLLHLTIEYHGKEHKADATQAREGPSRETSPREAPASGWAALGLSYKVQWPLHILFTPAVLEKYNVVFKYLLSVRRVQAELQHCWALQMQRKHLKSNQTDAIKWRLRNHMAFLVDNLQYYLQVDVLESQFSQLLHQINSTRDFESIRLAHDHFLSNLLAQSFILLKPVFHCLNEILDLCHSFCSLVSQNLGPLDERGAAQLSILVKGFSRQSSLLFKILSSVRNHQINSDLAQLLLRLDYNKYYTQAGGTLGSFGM
inactive: [1] -0.017 | [2] -0.017 | [3] -0.007 | [4] 0.015 | [5] -0.018 | [6] -0.01 | [7] -0.028 | [8] 0.133 | [9] 0.045 | [10] 0.052

TPM3 isoform 2 (UniProt P06753)
inactive: [1] -0.075 | [2] -0.007 | [3] -0.065 | [4] -0.008 | [5] 0.003 | [6] 0.004 | [7] 0.038 | [8] 0.039 | [9] -0.074 | [10] -0.042

TTL (UniProt Q8NG68)
inactive: [1] 0.056 | [2] 0.01 | [3] 0 | [4] 0.019 | [5] -0.001 | [6] -0.027 | [7] 0.097 | [8] 0.006 | [9] -0.074 | [10] 0.019

TCF3 (UniProt P15923)
inactive: [1] 0.027 | [2] -0.028 | [3] 0.067 | [4] 0.004 | [5] 0.016 | [6] 0.011 | [7] 0.07 | [8] -0.005 | [9] 0.022 | [10] 0.04

TPM3 (UniProt P06753)
inactive: [1] -0.022 | [2] 0.027 | [3] -0.026 | [4] -0.042 | [5] -0.012 | [6] 0.014 | [7] 0.068 | [8] 0.035 | [9] -0.021 | [10] -0.019

TMEM97 (UniProt Q5BJF2)
Chain of UniProt Q5BJF2 (Q5BJF2 whole entry, looked up): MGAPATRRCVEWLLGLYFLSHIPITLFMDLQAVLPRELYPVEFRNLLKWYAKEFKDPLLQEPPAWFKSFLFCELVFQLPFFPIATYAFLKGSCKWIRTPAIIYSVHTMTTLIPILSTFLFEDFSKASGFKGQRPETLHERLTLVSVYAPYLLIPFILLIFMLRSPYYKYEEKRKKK
inactive: [1] 0.01 | [2] 0.043 | [3] 0.036 | [4] 0.007 | [5] 0.019 | [6] 0 | [7] 0.002 | [8] -0.033 | [9] 0.018 | [10] 0.091

TPM1 (UniProt H7BYY1)
inactive: [1] -0.034 | [2] -0.004 | [3] -0.057 | [4] 0.026 | [5] -0.008 | [6] 0.091 | [7] -0.041 | [8] 0.012 | [9] -0.02 | [10] -0.071

UBR1 (UniProt Q8IWV7)
inactive: [1] 0.01 | [2] 0.058 | [3] -0.055 | [4] -0.002 | [5] 0.026 | [6] 0.015 | [7] -0.016 | [8] -0.047 | [9] 0.008 | [10] 0.002

TUBGCP3 (UniProt Q96CW5)
inactive: [1] -0.035 | [2] 0.021 | [3] -0.054 | [4] 0.044 | [5] 0.02 | [6] -0.039 | [7] 0.012 | [8] -0.044 | [9] -0.019 | [10] -0.054

UBR4 isoform 4 (UniProt Q5T4S7)
inactive: [1] 0.121 | [2] -0.209 | [3] -0.073 | [4] -0.071 | [6] 0.136 | [7] 0.016 | [8] 0.119 | [9] -0.094 | [10] 0.097

TPD52L2 isoform 3 (UniProt O43399)
inactive: [1] 0.008 | [3] -0.036 | [5] -0.028 | [6] -0.049 | [10] 0.029

TCF3 (UniProt X6REB3)
inactive: [2] -0.006 | [4] -0.208 | [7] -0.192
